Data on 35 molecules can be found in PubChem BioAssay (NCATS).

Where “and” joins values, the source holds several entries; their conditions need not be identical. Equal values may be shown once. Results filed as inconclusive are left out. A call without a number means that no potency is given here. Calls of active or inactive are those of the source. The call rests on the fitted dose curve; in most records, active means well fitted inhibition curve with a large enough effect; inconclusive means small, poorly fitted or top-dose-only effect; inactive means flat fitted curve, though single readings scatter.
Potency means the concentration at half of the fitted maximal effect.

Sequence of Phospholipid hydroperoxide glutathione peroxidase GPX4 (Homo sapiens) (P36969 whole entry, looked up): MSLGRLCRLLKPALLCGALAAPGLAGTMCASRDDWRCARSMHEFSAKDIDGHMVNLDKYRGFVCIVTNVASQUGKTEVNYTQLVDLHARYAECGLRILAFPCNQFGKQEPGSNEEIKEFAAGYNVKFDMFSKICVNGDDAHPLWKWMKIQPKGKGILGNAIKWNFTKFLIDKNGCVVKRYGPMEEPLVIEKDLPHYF

The test has as its target Phospholipid hydroperoxide glutathione peroxidase GPX4 (Homo sapiens) (UniProt P36969). Kind of test: Primary qHTS Assay for Inhibitors of Recombinant Selenoprotein Glutathione Peroxidase 4 (GPX4) (AID 1845192). Further: nearly all actives have a fitted effect of over 65% in size. As to conditions: recombinant GPX4, GR-coupled NADPH fluorescence, 15 min; series mostly up to 50 µM. The method, boiled down: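 GR-coupled readout: 100 nM GR, 1 mM GSH, 0.5 mM NADPH; NADPH fluorescence (ex 340/em 450 nm) read at t=0 and after 15 min RT. GPX4 200 nM, preincubated 30 min with compound; substrate 0.5 mM CHP.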
On the technique in general: In qHTS, concentration-response curves come from the screen itself.
On to `C[C@]1(CO)CN(c2cc(C(=O)Nc3ccc4c(c3)-c3c(c(C(N)=O)nn3-c3ccc(F)cc3)CC4)c(Cl)cn2)C[C@@]1(C)CO`, for which the Potency entry was “inactive”. Same read-out and setting: with `CC(C)[C@H](C(=O)Nc1ccc(C(=O)NO)cc1)c1ccccc1` the entry was “inactive”; with `Nc1ccn([C@@H]2CS[C@H](CO)O2)c(=O)n1`, “inactive”. Turning to `CC(C)(C)c1cc(C(C)(C)C)c(NC(=O)c2c[nH]c3ccccc3c2=O)cc1O`, the Potency is 17.8 µM (active). As to `Cc1cc(C(=O)N2CCN(c3cccc(Cl)c3)CC2)n(-c2ccccc2)n1`, the Potency entry was “inactive”.

For the molecule `O=C(NC1CCNCC1)c1[nH]ncc1NC(=O)c1c(Cl)cccc1Cl`, the Potency entry is “inactive”. Regarding `CNC(=O)c1ccccc1Nc1nc(Nc2ccc(N3CCOCC3)cc2OC)ncc1Cl`, the Potency entry is “inactive”. The same measure, in the same setting: with `CC(C)Nc1cc(C(F)(F)F)cc2nc(NC(=O)c3cccnc3)nn12` the entry was “inactive”; with `CC(C)CC(=O)Nc1n[nH]c2c1CN(C(=O)C1CCN(C)CC1)C2(C)C`, “inactive”. The same measure, in the same setting: to `Cn1cc(-c2[nH]c3cc(NC(=O)[C@H](N)C4CCCCC4)cc4c3c2C=NNC4=O)cn1` belongs “inactive”; to `CCCCCCCCCC(=O)N[C@@H](Cc1c[nH]c2ccccc12)C(=O)N[C@H](CC(N)=O)C(=O)N[C@@H](CC(=O)O)C(=O)N[C@@H]1C(=O)NCC(=O)N[C@@H](CCCN)C(=O)N[C@@H](CC(=O)O)C(=O)N[C@H](C)C(=O)N[C@@H](CC(=O)O)C(=O)NCC(=O)N[C@H](CO)C(=O)N[C@@H]([C@@H](C)CC(=O)O)C(=O)N[C@@H](CC(=O)c2ccccc2N)C(=O)O[C@@H]1C`, “inactive”; to `CC1(C)CCC(c2ccc(Cl)cc2)=C(CN2CCN(c3ccc(C(=O)NS(=O)(=O)c4ccc(N[C@H](CCN5CCOCC5)CSc5ccccc5)c(S(=O)(=O)C(F)(F)F)c4)cc3)CC2)C1`, 10.1 µM (active). On the same count and under the same terms, to `CS(=O)(=O)N1CCN(Cc2cc3nc(-c4cccc5[nH]ncc45)nc(N4CCOCC4)c3s2)CC1` belongs “inactive”; to `O=C(c1cncc(Br)c1)N1CCC(N2CCCC2)CC1`, “inactive”. With `COc1c(OCCCN2CCOCC2)ccc2c3n(c(=NC(=O)c4cnc(N)nc4)nc12)CCN3`, the activity change, negative = inhibition is -4.71% [at 9.73 µM] (inactive) and -19.4% [at 9.73 µM] (inactive); the outcome was “inactive [at 9.73 µM]”. With `CN(C)Cc1c(C(=O)NCCOc2ccc(C(=O)NO)cc2)oc2ccccc12`, the Potency result is “inactive”. As to `CN1c2cc(O)c(N=NC(N)=O)cc2CC1S(=O)(=O)O` (stereo unspecified), the Potency entry is “inactive”.

With `COC(=O)c1ccc2c(C(=Nc3ccc(N(C)C(=O)CN4CCN(C)CC4)cc3)c3ccccc3)c(O)[nH]c2c1`, the Potency result is “inactive”. Same read-out and setting: to `COc1cc(C(=O)N2CCC(N3CCN(C)CC3)CC2)ccc1Nc1ncc2c(n1)N(C)c1ccccc1C(=O)N2C` belongs “inactive”. Still for that read-out and setting: with `COc1cccc2c(NCc3ccccc3)nc(-n3c(N)nc4ccccc43)nc12` the entry was “inactive”; with `COc1cc(C(C)C)c2c(c1)S(=O)(=O)N(COc1cc(=O)n3cccc(OCCN4CCCCC4)c3n1)C2=O`, “inactive”. Still for that read-out and setting: to `CC(C)C[C@H](NC(=O)CNC(=O)c1cc(Cl)ccc1Cl)B(O)O` belongs “inactive”; to `CC[C@H](CO)Nc1nc(NCc2ccccc2)c2ncn(C(C)C)c2n1`, “inactive”; to `CCCNC(=O)Nc1ccc(Oc2ncnc3cc(OC)c(OC)cc23)cc1Cl`, “inactive”. For `CCNC(=O)Nc1ccc2ncc(Nc3ccc(C)cc3)nc2n1`, the Potency result was “inactive”. Still for that read-out and setting: to `CNC(=O)c1ccc(-c2cnc3ncc(Cc4ccc5ncccc5c4)n3n2)cc1F` belongs “inactive”; to `Cc1nc2ccc(CN(C)c3ccc(C(=O)N[C@@H](CCC(=O)O)C(=O)O)s3)cc2c(=O)[nH]1`, “inactive”; to `CC(C)(C)OC(=O)Nc1ccc(-c2cc(C(=O)NCCCCCCC(=O)NO)no2)cc1`, “inactive”.

Turning to `CC(=O)SC[C@@H](C)C(=O)N1CCC[C@H]1C(=O)N[C@@H](Cc1ccccc1)C(=O)O`, the Potency entry is “inactive”. The same measure, in the same setting: to `CN(C)CCCN=c1c2ccccc2n(C)c2[nH]c(=O)n(C)c(=O)c12` belongs “inactive”. Turning to `O=C(CCCCCCNC(=O)c1cnc(N(c2ccccc2)c2ccccc2)nc1)NO`, the Potency result was “inactive”. The same measure, in the same setting: with `CCc1cc2c(cc1N1CCC(N3CCOCC3)CC1)C(C)(C)c1[nH]c3cc(C#N)ccc3c1C2=O` the entry was “inactive”; with `O=c1c2ccccc2nc2n1CCc1c-2[nH]c2ccccc12`, “inactive”.

`O=C(NCCS(=O)(=O)c1ccc(C(F)(F)F)cn1)c1ccc(Cl)cc1`: the Potency result was “inactive”. Same read-out and setting: to `COC(=O)C1=C(C)NC(C)=C(C(=O)OCCN2CCN(C(c3ccccc3)c3ccccc3)CC2)C1c1cccc([N+](=O)[O-])c1` (stereo unspecified) belongs “inactive”.
